Screening results deposited in PubChem BioAssay by National Center for Advancing Translational Sciences (NCATS).
ATXN2 expr inh = Primary qHTS for Inhibitors of ATXN expression; hit rate 0.72% among 360,000; Potency, µM (titrated, usually from 57 µM), without a hit: top-dose activity change, negative = inhibition, usual class: inhibitors; AID 1745845, 2022; HEK-293 ATXN2-luciferase reporter, luminescence, 24 h; note: % is set by controls: 0 for no effect and ±100 for the full control effect; nearly all actives have a fitted effect of over 55% in size
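ATXN2-luciferase reporter cells (luciferase flanked by upstream and downstream ATXN2 gene portions) were treated 24 h at 37 °C with compounds at up to 57 uM. SteadyGlo luminescence gave expression; GF-AFC fluorescence gave viability.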
Nrf2 block = Nrf2 qHTS screen for inhibitors; A549 ARE-Fluc reporter, luciferase luminescence, 18-24 h; hit rate 2.1% among 360,000; AID 504444, 2011; Potency, µM (highest dose often 46 µM), without a hit: top-dose activity change, negative = inhibition, hits mostly inhibitors; note: % is set by controls: 0 for no effect and ±100 for the full control effect; nearly all actives have a fitted effect of over 60% in size
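Two sequential reads on A549 ARE_Fluc cells exposed to compound for 18-24 h: a CellTiter-Fluor fluorescence read for viability, then a luciferase luminescence read for Nrf2/ARE activity.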
S2 tox = Viability Counterscreen for Primary qHTS for Inhibitors of ATXN expression; S2 cells (HEK-293 line with an ATXN2-luciferase reporter) viability, CellTiter-Fluor protease fluorescence, 24 h; Potency, µM (titrated, usually from 56.7 µM), actives largely listed as cytotoxic; hit rate 0.49% among 400,000; AID 651635, 2014; note: nearly all actives have a fitted effect of over 40% in size
HepG2 viability = qHTS for Inhibitors of TGF-b: Cytotox Counterscreen; HepG2 CAGA-GFP viability, ATP luminescence, 18 h; Potency, µM (titrated, usually from 46.1 µM), without a hit: at the top dose activity change, negative = cytotoxicity, usual class: cytotoxic; hit rate 0.76% among 410,000; AID 588856, 2011
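CellTiter-Glo luminescence gave cytotoxicity after 18 hours at 37 degrees C. The cells were HepG2 CAGA-GFP in 1% FBS DMEM, stimulated with 500 pg/mL TGF-beta after compound addition. %Activity was normalised to no-cell wells (complete cell-killing) and DMSO (no toxicity), and curves were fitted and classified.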
A549 tox = Nrf2 qHTS screen for inhibitors: counterscreen for cytotoxicity. A549 ARE-Fluc cells, CellTiter-Fluor viability, 18-24 h. AID 504648, 2011. Potency, µM (highest dose often 46 µM), for the others: at the highest dose activity change, negative = cytotoxicity, usual class: inhibitors. hit rate 0.16% among 390,000; note: % is set by controls: 0 for no effect and ±100 for the full control effect
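A549 ARE-Fluc cells in 5% FBS OPTI-MEM, 5000 cells/well, rested 2 h then exposed to compounds in concentration-response for 18-24 h at 37 °C. Viability by CellTiter-Fluor fluorescence (Ex 405/Em 525) after 30 min; luciferase luminescence (BugLite, 15 min, RT) read afterwards.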
TGFb inhibitor = qHTS for Inhibitors of TGF-b. hit rate 1.2% among 410,000. AID 588855, 2011. HepG2 CAGA-GFP TGF-b/SMAD3 reporter, GFP fluorescence, 18 h; TGF-beta stimulated, 500 pg/mL final. Potency, µM (series often up to 46.1 µM), for inactives: at the highest dose activity, negative = inhibition, usual class: inhibitors; note: % is set by controls: 0 for no effect and ±100 for the full control effect; nearly all actives have a fitted effect of over 65% in size
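Read-out: total well GFP (ex488/em500-530) summed from mean per-cell fluorescence. Cells: HEPG2 CAGA-GFP, 1% FBS DMEM, 18 h at 37 degrees C with 500 pg/mL final TGF-beta. Unstimulated wells served as the full-inhibition control; stimulated DMSO wells = 0%.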
Numbers without * were called inactive; i = inactive; ? = inconclusive; / = no result given. Rows were chosen to be rich in hits. Some 3.8% of all compounds tested hit in one or more screens of this group. Calls come from the whole dose curve; as a rule, active = well fitted curve in the direction sought with a large enough effect; inconclusive = small, poorly fitted or top-dose-only effect, or another doubt; inactive = no such curve, though single readings can be large; an effect the other way counts as inactive or inconclusive. Potency is the fitted concentration of half-maximal effect.

SMILES	ATXN2 expr inh	Nrf2 block	S2 tox	HepG2 viability	A549 tox	TGFb inhibitor
CN(CC(=O)Nc1cc(S(=O)(=O)N2CCCC2)ccc1Cl)Cc1cccs1	/	25.9µM*	i	-28.3%	-8.3%	?
O=C1c2ccccc2C(=O)c2[nH]c(=O)[nH]c21	?	20.6µM*	/	1.41µM*	14.6µM*	1µM*
COc1ccc2oc3cc(C)[n+]([O-])c(-c4ccc(C)cc4)c3c2c1	-26.9%	25.9µM*	i	-18.3%	?	?
CCOC(=O)c1cnc2ccc(C)cc2c1Sc1ccc(F)cc1	15.8%	/	i	-27.6%	-2.4%	?
O=C(Nc1ccc(F)c(Cl)c1)Nc1csc2ccccc12	-35.5%	?	i	12.6µM*	?	?
O=C(NCC1CCCO1)c1cc2nc(-c3ccco3)cc(C(F)(F)Cl)n2n1 (centres undefined)	-3.3%	-2.2%	i	6.2%	1.7%	8.9%
Cc1ccc(OCCn2c(=O)n(C)c3ccccc32)cc1	69.5%	?	i	5.0%	1.1%	4.4%
CC1=C(c2ccccc2)C(O)(c2ccccc2)C(C)C1=O (centres undefined)	-34.1%	-12.7%	i	-16.5%	-12.5%	-17.9%
Cc1ccc(NC(=S)N=Nc2c(O)[nH]c3ccccc23)cc1	?	-20.4%	?	-38.8%	-11.3%	3.98µM*
COc1ccc2c(c1)C(c1ccccc1)NC(=O)C2 (centres undefined)	0.3%	-16.5%	i	11.2µM*	2.3%	-14.8%
CC(=O)c1cc(C)ccc1OC(=O)c1ccco1	-1.5%	6.1%	i	-0.4%	11.6%	51.9%
O=C(COC(=O)CC1CCCC1)Nc1ccc(Cl)cc1	-8.5%	0.0%	i	-7.5%	-0.3%	5.2%
COc1ccc(-n2c(SCC(=O)Nc3nnc(C)s3)nc3c([nH]c4ccccc43)c2=O)cc1	/	/	/	-8.6%	-18.5%	4.4%
COc1cc(-c2noc(C)c2C(=O)NCCc2ccccc2)cc(OC)c1OC	5.2%	5.5%	i	11.9%	-0.6%	18.1%
Cc1c(C(=O)Nc2ccc(S(=O)(=O)N(C)C3CCN(C)CC3)cc2)oc2c(Cl)cccc12	25.1µM*	-1.1%	/	-110.6%	-0.7%	?
O=C(Nc1ccc(OC(F)(F)F)cc1)c1ccc2nccnc2c1	-1.6%	13µM*	i	-2.7%	?	-16.1%
Cc1cc2nc(-c3ccc(SCC(=O)N4CCc5ccccc54)nc3)[nH]c2cc1C	?	?	17.8µM*	-10.0%	11.6%	?
Cc1ccc(S(=O)(=O)N2CCC(=O)N([C@H](COC(=O)Nc3ccccc3)Cc3ccccc3)CC2)cc1	7.5%	/	i	/	/	/
O=C(c1ccco1)N1CCN(c2nc(C3CC3)nc3c2nnn3Cc2ccccc2Cl)CC1	-37.0%	16.4µM*	i	-19.7%	0.8%	?
O=S(=O)(Nc1nc2ccccc2nc1Cl)c1ccc(Br)cc1	/	?	i	-45.9%	-11.9%	12.6µM*
O=c1[nH]c(=O)n(Cc2ccco2)c2c1C(C(F)(F)F)(C(F)(F)F)N=C(CCC1CCCCC1)N2	/	-3.6%	/	-13.1%	-5.7%	-6.4%
c1ccc(-c2nnc(-c3ccccn3)c(-c3ccccn3)n2)nc1	-10.2%	6.9%	i	-2.5%	-1.6%	6.8%
CC(C)(C)C(=O)c1c(N)[nH]c(C(=O)c2ccccc2)c1-c1ccc(Br)cc1	4.6%	/	i	/	/	/
CCCC1C2CN(C(C)C)CC=C2C(C#N)=C(N)C1(C#N)C#N (centres undefined)	-1.0%	6.51µM*	i	-10.0%	?	0.8%
C=CCn1c(COc2ccc(Cl)cc2)nnc1SCC(=O)N/N=C/c1cccc(O)c1	-13.5%	/	?	-1.0%	2.8%	?
SMILES	ATXN2 expr inh	Nrf2 block	S2 tox	HepG2 viability	A549 tox	TGFb inhibitor
COc1ccc(/C=C2/Sc3ccc(C(=O)NCCN4CCCCCC4)cc3NC2=O)cc1	/	-4.7%	28.2µM*	12.6µM*	-21.7%	25.1µM*
O=C(NCCOc1ccccc1)c1ccc2c(c1)S(=O)(=O)c1cc(Cl)ccc1C2=O	-16.4%	-13.0%	i	0.5%	-11.2%	-41.2%
CC1CCN(S(=O)(=O)c2ccc(C(=O)Nc3nnc(C4CC4)o3)cc2)CC1	?	11.6µM*	i	-29.9%	?	-16.2%
Oc1ccc(CNCc2ccccc2F)c2cccnc12	/	1.3µM*	/	/	-10.5%	/
O=C(c1c[nH]c2ccccc12)C(Cl)c1ccccc1 (centres undefined)	/	?	?	-1.2%	-4.1%	?
CN(C)CCCN(C(=O)c1ccc(C(=O)c2ccccc2)cc1)c1nc2cc3c(cc2s1)OCCO3	-19.6%	4.9%	i	-89.3%	9.8%	14.1µM*
COc1ccc(NC(=O)C2(C)CCN2CCOc2ccccc2)cc1OC (centres undefined)	-6.7%	/	i	8.9%	/	-3.4%
O=C(CCCc1ccccc1)Nc1ccnn1C1CCN(Cc2ccccn2)CC1	-7.6%	4.0%	i	15.0%	-6.7%	9.6%
C=CCc1cccc(/C=N/NC(=O)CNc2ccccc2)c1O	17.8µM*	?	?	-51.4%	?	?
COc1ccc2c(c1)CCc1c-2nc2ccccc2c1N1CCOCC1	-26.0%	-9.7%	i	-16.4%	-11.7%	?
FC(F)(F)c1ccccc1Cc1c(C2CCCCC2)nc2ccc(Cl)cn12	?	/	17.8µM*	-31.1%	/	?
O=[N+]([O-])c1cc(CN2CCOCC2)c2cccnc2c1O	-29.7%	23.1µM*	?	-6.2%	?	-25.7%
O=C(NCCc1ccccc1)c1ccc2c(c1)CCN2S(=O)(=O)c1ccccc1	13.8%	?	i	-2.0%	-6.3%	13.1%
COCc1ccc(-c2c(-c3cc(OC)cc(OC)c3)oc(=O)c3cc(OC)c(OC)cc23)cc1	26.4%	-28.4%	i	6.4%	0.2%	4.0%
Cc1nn(-c2ccccc2)c(C)c1C(=O)OC(C)C(=O)NC1CCCCC1 (centres undefined)	-35.8%	18.4µM*	i	-0.4%	-20.6%	7.4%
CCOC(=O)N1CCN(C(=O)CNC(=O)c2ccc(Br)o2)CC1	6.4%	5.6%	i	5.7%	5.1%	-4.0%
